Assay outcomes from PubChem BioAssay.
Only a selection was taken, and hits are over-represented in it overall.
Algae TAG accum: increases triacylglycerol in Chlamydomonas reinhardtii | Chlamydomonas reinhardtii TAG, Nile Red fluorescence, 72 h | calls only at 10 µM (by protocol) | 0.84% of 44,000 active; call rule not given here;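 also: hits raise Nile Red signal meaning more stored TAG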
Calls only.

O=C(NCc1ccccn1)c1cc(-c2ccc3c(c2)OCO3)nc2ccccc12 was read as Algae TAG accum inactive.
C=CCc1cc(OC)ccc1OCCOCCN1CCN(C)CC1 was read as Algae TAG accum inactive.
Cc1ccc(C(=O)Nc2sc3c(c2C(N)=O)CCC(C)C3)o1 (configuration not stated) was read as Algae TAG accum inactive.
For O=C(Nc1ncccc1Cl)c1ccc(Cl)cc1Cl the results were Algae TAG accum inactive.
CCN(CC)c1ccc(NC(=O)c2ccc(OC)cc2OC)cc1 was read as Algae TAG accum inactive.
O=S(=O)(Cc1ccccc1)NCc1ccco1 was read as Algae TAG accum inactive.
CCCOc1ccc(NC(=O)Nc2ccc(OC)cc2)cc1 was read as Algae TAG accum inactive.
For Cc1c(NS(=O)(=O)c2cccs2)c(=O)n(-c2ccccc2)n1C the results were Algae TAG accum inactive.
Screening Clc1cccc(N2CCN(Cc3ccsc3)CC2)c1 returned Algae TAG accum active.
For COc1ccccc1CN1CCN(Cc2ccc3c(c2)OCO3)CC1 the results were Algae TAG accum inactive.
CCN1CCN(C2CCCC(C)C2)CC1 (configuration not stated) was read as Algae TAG accum inactive.
`Cc1cc(C(C)(C)C)ccc1OCCOCCN1CCN(C)CC1` gave Algae TAG accum active.
Cc1c(NC(=O)COc2ccc(Br)cc2)cccc1[N+](=O)[O-] was read as Algae TAG accum active.
`O=C(c1ccc(C#CC2(O)CCCCC2)cc1)N1CCN(c2ccc([N+](=O)[O-])cc2)CC1` gave Algae TAG accum inactive.
For CC(Sc1nc2ncnc(N)c2[nH]1)C(=O)Nc1ccc(F)cc1 (configuration not stated) the results were Algae TAG accum inactive.
For CC(NC(=O)C(=O)Nc1ccc(Cl)cc1)c1ccccc1 (configuration not stated) the results were Algae TAG accum inactive.
For COc1ccccc1CNC(=O)CSc1ccc(Cl)cc1 the results were Algae TAG accum inactive.
Screening O=C(Nc1ccccc1)c1cc(S(=O)(=O)N2CCCCC2)ccc1Cl returned Algae TAG accum inactive.
`CCc1nc2c(cnn2-c2ccccc2)c(=O)n1-c1cccnc1` gave Algae TAG accum inactive.
Screening Cc1cc(C(C)(C)C)ccc1OCCN1CCOCC1 returned Algae TAG accum inactive.
CN1CCN(CCCOc2ccc(C(=O)c3ccccc3)cc2)CC1 was read as Algae TAG accum inactive.
Screening CCCN1CCC(NCc2cccc(Cl)c2)CC1 returned Algae TAG accum inactive.
Screening Cc1c(N2C(=O)CCCC2=O)c(=O)n(-c2ccccc2)n1C returned Algae TAG accum inactive.
Screening CCc1ccc(CN(C)C2CCN(C)CC2)cc1 returned Algae TAG accum active.
C=CCc1ccccc1OCC(O)CN(C)C1CCCCC1 (configuration not stated) was read as Algae TAG accum active.
For C1=CC2C(C1)C1CC2C2C1N=NN2Cc1ccccc1 (configuration not stated) the results were Algae TAG accum inactive.
Screening CN1CCC(N(C)Cc2coc3ccccc3c2=O)CC1 returned Algae TAG accum inactive.
`Cc1ccc(OCC(=O)Nc2cccc([N+](=O)[O-])c2C)c(Br)c1` gave Algae TAG accum inactive.
Cc1ccc(NC(=O)c2cc(NC(=O)CCC(=O)O)ccc2N2CCOCC2)cc1Cl was read as Algae TAG accum inactive.
Screening O=c1[nH]c2ccc(Cl)cc2c(-c2ccccc2)c1CN1CCCCC1 returned Algae TAG accum inactive.
COc1ccc(CCNC(=O)c2c(F)c(F)c(F)c(F)c2F)cc1OC was read as Algae TAG accum inactive.
For CCN1CCN(C2CCC(C(C)(C)C)CC2)CC1 (configuration not stated) the results were Algae TAG accum active.
Screening CCOc1ccc(OCCOCCN2CCN(C)CC2)cc1 returned Algae TAG accum inactive.
c1ccc(CN2CCC(N3CCN(C4CCCC4)CC3)CC2)cc1 was read as Algae TAG accum inactive.
c1ccc(N2CCN(Cc3ccsc3)CC2)cc1 was read as Algae TAG accum active.
Screening COc1ccc(C(=O)Nc2ccc([N+](=O)[O-])cc2C)c(OC)c1 returned Algae TAG accum inactive.
Screening COc1ccc(C(=O)N2CCN(C3CCC(c4ccccc4)CC3)CC2)cc1OC (configuration not stated) returned Algae TAG accum inactive.
Screening COc1ccc(C(=O)Nc2sc3c(c2C(N)=O)CCC(C)C3)c(OC)c1 (configuration not stated) returned Algae TAG accum active.
`COc1ccc(CN2CCN(Cc3ccc4c(c3)OCO4)CC2)c(OC)c1` gave Algae TAG accum inactive.
`CC(=O)N(C1=C(N(C)C)C(=O)c2ccccc2C1=O)c1cccc(Cl)c1` gave Algae TAG accum inactive.
Screening Cc1cc(Br)ccc1OCCCN1CCN(C)CC1 returned Algae TAG accum active.
`N#Cc1c(-c2ccc([N+](=O)[O-])cc2)cc(C2CC2)nc1N` gave Algae TAG accum inactive.
`COc1cc(C)c(CN2CCC(N3CCCCC3)CC2)cc1C` gave Algae TAG accum inactive.
For Cc1cc(Cl)ccc1OCC(O)CN1CCN(C)CC1 (configuration not stated) the results were Algae TAG accum active.
Screening Cc1ccc(Cn2cnc3sc4c(c3c2=O)CCC4)c(C)c1 returned Algae TAG accum inactive.
For Cc1cccc(NC(=O)COc2ccc(Br)cc2)c1C the results were Algae TAG accum inactive.
`CC(C)c1ccc(NS(=O)(=O)c2cccs2)cc1` gave Algae TAG accum inactive.
For COc1ccc(OCCCOc2ccc(OC)cc2)cc1 the results were Algae TAG accum inactive.
O=C(NCCc1ccc(Cl)cc1)C(=O)Nc1nccs1 was read as Algae TAG accum active.
CCCN1CCC(N2CCN(c3ccc([N+](=O)[O-])cc3)CC2)CC1 was read as Algae TAG accum inactive.
Screening COc1ccc(C(=O)CSc2nnc(-c3ccccc3)n2-c2ccc(OC)cc2)cc1 returned Algae TAG accum inactive.
O=C(c1ccccc1)N1CCN(Cc2ccncc2)CC1 was read as Algae TAG accum inactive.
For O=C(NCC1CCCO1)c1cc(-c2ccc3c(c2)OCO3)nc2ccccc12 (configuration not stated) the results were Algae TAG accum active.
For CCN1CCC(N2CCN(c3ccc(Cl)cc3)CC2)CC1 the results were Algae TAG accum active.
For Cc1cc(Cl)c(OCCCN2CCN(C)CC2)c(Br)c1 the results were Algae TAG accum inactive.
Screening Clc1cccc(N2CCN(Cc3cccs3)CC2)c1 returned Algae TAG accum inactive.
`CC(=O)N(C1=C(N(C)C)C(=O)c2ccccc2C1=O)c1ccc(F)c(F)c1` gave Algae TAG accum inactive.
Screening COc1ccccc1N1CCN(C2CCN(C3CCC(c4ccccc4)CC3)CC2)CC1 (configuration not stated) returned Algae TAG accum inactive.
Screening Cc1cc(C(C)(C)C)ccc1OCCN1CCN(C)CC1 returned Algae TAG accum active.
For COc1ccc(OCC(=O)N2CCN(C(=O)CC(C)C)CC2)cc1 the results were Algae TAG accum inactive.
C=CCc1ccccc1OCC(O)CN1CCC(C)CC1 (configuration not stated) was read as Algae TAG accum inactive.
`Cc1c(NC(=O)C23CC4CC(CC(C4)C2)C3)c(=O)n(-c2ccccc2)n1C` gave Algae TAG accum inactive.
For O=[N+]([O-])c1ccc(CSc2ncn[nH]2)cc1 the results were Algae TAG accum inactive.
`Cc1cc(Cl)c(OCCOCCN2CCN(C)CC2)c(Br)c1` gave Algae TAG accum active.
Screening CCC(=O)Nc1ccc2nc(SCC(=O)NCc3ccc(OC)cc3)sc2c1 returned Algae TAG accum inactive.
`COCCNC1CCc2ccccc2C1` (configuration not stated) gave Algae TAG accum inactive.
`Cc1ccc(OCC(O)CN2CCN(c3ccccc3)CC2)c(C)c1` (configuration not stated) gave Algae TAG accum inactive.
`CC(C)c1ccc(OCCOCCN2CCN(C)CC2)cc1` gave Algae TAG accum inactive.
O=C(CCCOc1ccccc1)Nc1ccccc1Cl was read as Algae TAG accum inactive.
Screening O=C(c1ccc([N+](=O)[O-])cc1Cl)N1CCCCCC1 returned Algae TAG accum inactive.
